Assay outcomes from PubChem.
INS promoter inh – TRM-6 insulin promoter activity inhibition. TRM-6 cells (human fetal islet line), insulin promoter-eGFP reporter, imaging; reporter expression induced with tamoxifen. inhibition, % at 2 µM. actives 0.9% (n = 130,000). AID 1273;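 active = inhibition above the mean plus 3 SD, with well images judged a real hit on visual review, cut at about 60% in these data, passing the limit was not always enough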
HCT116 PTEN-null – PTEN-deleted cell growth suppression; AID 827; viability, % at 10 µM; HCT116 PTEN-null viability, CellTiter-Glo, 60 h; active compounds read low; actives 1.2% (n = 140,000);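 active = viability at or below a set limit, 4 SD under the median of all tested compounds, cut at about 3.7% in these data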;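 also: PTEN knockout HCT116 line with beta catenin targeted HCT116 as companion control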
ROMK primary – human ROMK K+ channel modulation, primary screen; P48048; Tet-inducible ROMK, thallium flux fluorescence; actives lie on both sides; B-score at 10 µM; actives 2% (n = 130,000); AID 1918;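 active = signal ratio slope over the read window, or its plate-corrected B-score, at least 3 SD from the plate mean, either direction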;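 also: B-score of the F/F0 ratio slope over 7 to 12 s after thallium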
bCat KO growth – beta-catenin-lacking colon tumor cell growth suppression. HCT116 beta-catenin knockout viability, CellTiter-Glo, 60 h; active compounds read low. viability, % at 10 µM. actives 1.5% (n = 140,000). AID 818;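 active = viability at or under a set limit, the compound median less 4 SD, cut at about 6% in these data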;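 also: 0% = Hyamine 1622 control at 20 µM and 100% = untreated cell control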
Lmaj promast – Leishmania major promastigote growth inhibition | inhibition, % at 10 µM | actives 9% (n = 200,000) | Leishmania major promastigotes, resazurin fluorescence viability | AID 1063; in the data active = inhibition above about 50%;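 also: promastigotes grown with compound for 44 hours at 28 °C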
p97 ATPase inh – blocks human p97 ATPase activity. recombinant p97 ATPase, Kinase-Glo ATP luminescence, 3 h. inhibition, % at 8 µM. actives 0.42% (n = 220,000). P55072; in the data active = inhibition above about 15%;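 also: 0% = DMSO vehicle and 100% = wells lacking enzyme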
p97 inh conf – human p97 ATPase inhibition, confirmation; inhibition, % at 8 µM; recombinant p97 ATPase, Kinase-Glo ATP luminescence; shares compounds with p97 ATPase inh; AID 1517; actives 44% (n = 760);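 active = percent inhibition of p97 ATPase above a set limit, the primary screen's mean plus 3 SD, cut at about 15% in these data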;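 also: 0% = DMSO wells and 100% = wells lacking p97 protein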
* hit, by the source's call; . = not tested or not shown. Most compounds without a hit are left out; they make up all but 10% or so of the library.

SMILES	INS promoter inh	HCT116 PTEN-null	ROMK primary	bCat KO growth	Lmaj promast	p97 ATPase inh	p97 inh conf
O=C(COC(=O)c1ccc2c(c1[N+](=O)[O-])C(=O)c1ccccc1C2=O)NC1CC1	-18	.	0.63	.	-1	23*	29*
CC(Sc1ccc2c(c1)OCCO2)C(=O)Nc1ccc2c(c1)OCO2 (centres undefined)	.	97	.	93	-2	2	.
O=S(=O)(/N=C(/Nc1ccc(F)cc1F)c1ccccc1)c1ccc(Br)cc1	.	92	.	94	2	7	.
Nc1nc(CCl)nc(Nc2ccc3ccccc3c2)n1	.	.	.	.	.	36*	38*
O=C1CCCCc2sc(Br)c([N+](=O)[O-])c2N1	.	.	.	.	.	12	.
CCOC(=O)c1[nH]c2ccc(Br)cc2c1NC(=O)CCN1CCCCC1	.	65	.	50	0	22*	4
O=S1(=O)Nc2c(ccc3cccnc23)-c2ccccc21	.	2.3*	-0.014	4.7*	99*	23*	32*
CCC1CCCCN1C(=O)CSc1nnc(-c2ccc(Cl)cc2)o1 (centres undefined)	.	70	.	70	2	-1	.
Cc1ccc(NC(=S)N2CCCC(O)C2)cc1 (centres undefined)	.	.	0.28	.	-3	60*	2
CCCCN(C(=O)c1ccc2c(c1)OCO2)c1ccccc1	.	.	-0.15	.	22	3	.
CCc1nnc(NS(=O)(=O)c2ccc(NC(=S)Nc3ccc(F)cc3)cc2)s1	41	93	.	87	35	17*	3
CCOc1cc(NC(=S)NCCCN2CCOCC2)c(OCC)cc1NC(=O)C1CCCCC1	.	.	-0.13	.	-1	-5	.
O=C(NCCCn1ccnc1)c1ccncc1	11	93	.	102	0	7	.
S=C1Cc2ccccc2N1	.	.	0.91	.	.	32*	67*
CCN(CC)c1cc(C)c2cc(NC(=O)CNC(C)=O)ccc2n1	-93	84	0.026	86	1	25*	4
Cc1ccc2c(C(=O)CCl)c(C)[nH]c2c1	.	.	.	.	.	36*	40*
CC(C)(C)NC(=O)COc1ccc(CNCc2ccccn2)cc1	-20	.	1.1	.	-1	1	.
CCOC(=O)c1sc(NC(=O)c2c(C)nn(Cc3ccccc3)c2C)cc1C	18	6	-2.1	19	42	20*	6
Cc1cc(NCc2ccccc2)nc(-c2ccccc2O)n1	.	27	.	23	25	20*	35*
C=CCOc1c(CNC2CCCC2)cc(Cl)cc1OC	.	.	-1.1	.	10	6	.
COc1ccccc1N1CCN(Cc2cc(=O)n3ccsc3n2)CC1	11	89	.	109	-9	16*	9
C=CCn1c(SCC(=O)NCc2ccco2)nc2ccccc2c1=O	.	.	-0.031	.	1	15*	8
O=C1S/C(=C\C=C\c2ccco2)C(=O)N1c1ccc(O)cc1	.	34	.	50	2	43*	11
O=C(Nc1cccnc1)c1ccc2c(c1)C(=O)N(CC1CCCO1)C2=O (centres undefined)	-41	.	1.7	.	-1	3	.
COC(=O)c1ccc(C(NC(=O)c2cccnc2)NC(=O)c2cccnc2)cc1	.	.	0.38	.	-3	-3	.
SMILES	INS promoter inh	HCT116 PTEN-null	ROMK primary	bCat KO growth	Lmaj promast	p97 ATPase inh	p97 inh conf
O=C(O)c1cccc(NS(=O)(=O)/C=C/c2ccccc2)c1	-23	95	.	93	-6	-1	.
N=C1/C(=C\c2coc3ccc(O)cc3c2=O)C(=O)N=C2SC=CN12	.	.	.	.	.	28*	24*
COc1cccc(C(=O)Nc2nnc(-c3cccs3)o2)c1	.	45	.	44	32	-3	.
Cc1cc(/C=C2\SC(=S)NC2=O)c(C)[nH]1	.	.	.	.	-2	15*	13
COc1ccc(N2C(=O)C(CC(N)=O)N(NC(=O)CCc3ccccc3)C2=O)cc1 (centres undefined)	.	.	-0.13	.	-7	7	.
CC(C)CN1CCN(Cc2nc3ccccc3s2)CC1CCO (centres undefined)	.	.	-0.095	.	6	3	.
Cc1ccc(NC(=O)C2CCN(S(=O)(=O)c3c(C)n[nH]c3C)CC2)nc1	-19	94	-1.3	88	-6	4	.
COC(=O)C(NC(=O)c1ccc(C)cc1)(Nc1cccc(C)n1)C(F)(F)F (centres undefined)	-19	87	.	93	9	-4	.
